Laboratory results taken from the supplement of paper PMC9262897, “Low-cost anti-mycobacterial drug discovery using engineered E. coli” (Nature Communications, 2022).
Where a name gives a salt, the structure may show the parent alone. ± gives the standard deviation of the averaged measurements.

System: E. coli TESEC Mtb Alr
Assay: growth (OD600 after 10 h); higher = more growth (less inhibition)
Details: compound 0.1 mM
Procedure: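 TESEC Mtb Alr E. coli, or the Alr+ wild-type control, in 384-well plates with Prestwick library compounds at 0.1 mM and 1% DMSO, across arabinose induction levels of 1E3 to 1E7 nM. Growth is read as OD600 after 10 h at 37 °C in triplicate biological replicates.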

[1] = arabinose 1000 nM, raw OD600 reference: median of DMSO wells 0.294, cell-free background 0.041
[2] = arabinose 10000 nM, raw OD600 reference: median of DMSO wells 0.264, cell-free background 0.041
[3] = arabinose 100000 nM, raw OD600 reference: median of DMSO wells 0.201, cell-free background 0.041
[4] = arabinose 1000000 nM, raw OD600 reference: median of DMSO wells 0.193, cell-free background 0.041
[5] = arabinose 10000000 nM, raw OD600 reference: median of DMSO wells 0.146, cell-free background 0.041

| SMILES | growth [1] | growth [2] | growth [3] | growth [4] | growth [5] |
| --- | --- | --- | --- | --- | --- |
| N=C(N)NC(=O)Cc1c(Cl)cccc1Cl [Guanfacine hydrochloride] | 0.287 ± 0.0063 | 0.26 ± 0.0052 | 0.236 ± 0.018 | 0.143 ± 0.0065 | 0.165 ± 0.0022 |
| CCN(CC)CCNC(C(=O)OCCC(C)C)c1ccccc1 (stereo not given) [Camylofine chlorhydrate] | 0.254 ± 0.0087 | 0.261 ± 0.0027 | 0.208 ± 0.017 | 0.156 ± 0.0056 | 0.148 ± 0.0031 |
| CCCCC1C(=O)N(c2ccccc2)N(c2ccc(O)cc2)C1=O (stereo not given) [Oxyphenbutazone] | 0.255 ± 0.0043 | 0.262 ± 0.0047 | 0.211 ± 0.027 | 0.124 ± 0.0071 | 0.129 ± 0.004 |
| COC(=O)C1=C(C)NC(C)=C(C(=O)OCC(C)C)C1c1ccccc1[N+](=O)[O-] (stereo not given) [Nisoldipine] | 0.189 ± 0.022 | 0.1989 ± 0.0016 | 0.133 ± 0.0061 | 0.101 ± 0.011 | 0.112 ± 0.0029 |
| NC[C@H]1O[C@H](O[C@H]2[C@H](O[C@@H]3O[C@H](CO)[C@@H](O)[C@H]3O)[C@@H](O)[C@H](N)C[C@@H]2N)[C@H](N)[C@@H](O)[C@@H]1O [Ribostamycin sulfate salt] | 0.286 ± 0.0099 | 0.269 ± 0.0065 | 0.182 ± 0.025 | 0.201 ± 0.015 | 0.138 ± 0.0082 |
| NC(=O)OCC(COC(N)=O)c1ccccc1 [Felbamate] | 0.288 ± 0.0029 | 0.26 ± 0.0095 | 0.201 ± 0.023 | 0.204 ± 0.0095 | 0.137 ± 0.0061 |
| CN[C@@H]1[C@H](O[C@H]2[C@H](O[C@H]3[C@H](O)[C@@H](O)[C@H](N=C(N)N)[C@@H](O)[C@@H]3N=C(N)N)O[C@@H](C)[C@]2(O)C=O)O[C@@H](CO)[C@H](O)[C@H]1O [Streptomycin sulfate] | 0.04617 ± 0.00029 | 0.0396 ± 0.00055 | 0.04577 ± 0.00042 | 0.03957 ± 0.00025 | 0.0731 ± 0.0022 |
| CO[C@H]1/C=C/O[C@@]2(C)Oc3c(C)c(O)c4c(O)c(c5c(nc6cc(C)ccn65)c4c3C2=O)NC(=O)/C(C)=C\C=C\[C@H](C)[C@H](O)[C@@H](C)[C@@H](O)[C@@H](C)[C@H](OC(C)=O)[C@@H]1C [Rifaximin] | 0.0438 ± 0.0029 | 0.0409 ± 0.0005 | 0.0411 ± 0.00017 | 0.0418 ± 0.0021 | 0.0439 ± 0.0024 |
